Drawing on PubChem BioAssay (NCI), this text covers growth for ten molecules.

SMILES strings stand for the structures. “And” between values parts separate entries of the source, which are not always exact repeats. Equal entries are not always repeated. Compounds without any hit were thinned out: in the full panel of roughly 83,000, 20% have a hit.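 Interpretation: 100, growth as untreated; towards 0, rising growth inhibition; 0, no net growth; 0 to -100, cell death. Compounds scoring below 10 were considered active.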 Values without a mark were called inactive. The source made the active and inactive calls.

For this experiment, the system named is MDA-MB-468 breast. The experiment is described as follows: NCI-60 one-dose screen, 48 h (100 = growth as untreated, 0 = no growth, -100 = all killed). The conditions noted are these: 10 µM unless noted.
As for `CC(=O)OC1CC2C(C)(C)CCC[C@]2(C)C2=C1C(O)=C(C(C)C)C(=O)C2=O` (stereo not given in full), the growth is -49.5% (active).

Turning to `C[C@@H]1O[C@@H](O[C@H]2[C@@H](OC(=O)[C@]34CCC(C)(C)C[C@H]3C3=CC[C@@H]5[C@@]6(C)C[C@H](O)[C@H](O[C@@H]7O[C@H](CO)[C@@H](O)[C@H](O)[C@H]7O)[C@@](C)(CO)[C@@H]6CC[C@@]5(C)[C@]3(C)C[C@H]4O)OC[C@@H](O)[C@@H]2O)[C@H](O)[C@H](O[C@@H]2OC[C@@H](O)[C@H](O[C@@H]3OC[C@](O)(CO)[C@H]3O[C@@H]3OC[C@@H](O)[C@H](O)[C@H]3O)[C@H]2O)[C@H]1O[C@@H]1OC[C@](O)(CO)[C@H]1O`, the growth was -24.2% (active).

On to `O=C(CC(=O)Nc1cccc(C(=O)O)c1)Nc1cccc(C(=O)O)c1`, for which the growth was 108%.

With `CC(C)(C)c1nc2c(s1)c1nc(N)ncc1c1ccc(NS(=O)(=O)c3c(F)cccc3F)c(F)c12`, the growth is 60.2%.

Regarding `CCO/C=N/C1=C(C#N)C(c2ccc(F)cc2)c2sc3c(CC)cccc3c2O1` (stereo not given), the growth was 7.27% (active).

As for `CCOC(=O)c1sc2nc(-c3cccc(OC)c3)nc(N3CCOCC3)c2c1C`, the growth was 81.2%.

Consider `COc1ccc2nc3cc(Cl)ccc3c(N3CCN(c4nccc(Nc5ccc(Cl)cc5)n4)CC3)c2c1`, for which the growth is 82.8%.

For `CCCCCC(=O)N(CCCC)CCCC`, the growth is 97.8%.

Consider `Nc1ccc(N=Nc2ccc(S(=O)(=O)O)cc2)cc1S(=O)(=O)O`, for which the growth is 150% and 75.5%.

As to `O=C(Nc1cccc2c1CCCC2)c1cc2ccccc2cc1O`, the growth was 33.8%.
